Data published in PubChem BioAssay.
Values without a mark were called inactive. Calls of active or inactive are those of the source. Unless noted, no stated cut-off is given here; in the data, active means inhibition above about 33%; inactive means the rest.

biological target: Steroidogenic factor 1 (Homo sapiens) (UniProt Q13285); assay: SF1 (NR5A1) inverse agonists, counter-screen for LRH-1 inverse agonist project, cell-based, luminescence, high throughput (AID 651614; in the data active means inhibition above about 44%;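 further: cells cotransfected with StAR promoter reporter and SF1 expression vector; 0% = vehicle on cells with receptor and 100% = vehicle on cells lacking receptor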); conditions: cell-based SF1 luciferase reporter, at 3.6 µM, stronger effect = higher value
Sequence (Q13285 whole entry, looked up): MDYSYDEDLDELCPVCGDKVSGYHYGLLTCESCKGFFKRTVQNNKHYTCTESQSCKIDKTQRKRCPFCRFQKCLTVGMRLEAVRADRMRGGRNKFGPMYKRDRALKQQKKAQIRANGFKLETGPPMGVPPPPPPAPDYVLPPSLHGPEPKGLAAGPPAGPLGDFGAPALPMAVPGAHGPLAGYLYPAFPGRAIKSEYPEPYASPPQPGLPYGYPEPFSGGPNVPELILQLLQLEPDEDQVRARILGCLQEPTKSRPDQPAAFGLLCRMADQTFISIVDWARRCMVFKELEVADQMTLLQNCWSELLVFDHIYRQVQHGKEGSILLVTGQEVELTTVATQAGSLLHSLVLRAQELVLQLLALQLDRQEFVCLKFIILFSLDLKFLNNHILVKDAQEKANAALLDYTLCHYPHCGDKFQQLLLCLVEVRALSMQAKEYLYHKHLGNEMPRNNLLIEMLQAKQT

Row | Structure (SMILES) | inhibition
1 | CCOc1ccc2c(c1)sc(N)[n+]2Cc1cc(C)cc2cccnc12 | 32.1%
2 | C=CCNC(=S)N/N=C/c1ccc(N(CC)Cc2ccccc2)cc1 | 24.4%
3 | O=C(Nc1ccc(Cc2ccncc2)cc1)c1ccc([N+](=O)[O-])o1 | 63.6% (active)
4 | CCCN(CC(=O)Nc1ccc(C(C)=O)cc1)CC(=O)Nc1ccccc1C | 56% (active)
5 | COc1ccc(NC(=O)COc2ccc(N(C)S(=O)(=O)c3ccc(Cl)cc3)cc2)cc1OC | 51.7% (active)
6 | O=[N+]([O-])c1ccc(S(=O)Cc2ccccc2)c([N+](=O)[O-])c1 (stereo not given) | 22.4%
7 | CCc1nc(SCC(=O)c2ccccc2)c2ccccc2n1 | 55.3% (active)
8 | C/C(CC1CC(C)(C)OC1=O)=N/Nc1nc(-c2ccccc2)cs1 (stereo not given) | 54.3% (active)
9 | COC(=O)c1ccc(COc2ccc(/C=N/NC(N)=S)cc2)o1 | 59% (active)
10 | COc1ccc(S(=O)(=O)Nc2cc3c4c(oc3c3ccccc23)CCCC4=O)cc1 | 65.9% (active)
11 | CCc1cccc2sc(N3CCN(C(=O)c4ccc([N+](=O)[O-])o4)CC3)nc12 | 52.5% (active)
12 | CC(NC(=O)c1ccco1)C(c1cccs1)N1CCN(c2ccccc2)CC1 (stereo not given) | 34.2%
13 | CCc1ccccc1NC(=O)CSc1nnc(Cn2nnc3ccccc32)n1C | 48.2% (active)
14 | Cc1cc(Cl)ccc1NC(=O)CN1C(=O)C(=O)N(C2CCCC2)C1=O | 43.8% (active)
15 | C=CC(=O)Nc1ccc(Br)cc1 | 51.4% (active)
16 | CS(=O)(=O)N1CCc2cc(-c3csc(NC(=O)Cc4cccs4)n3)ccc21 | 39.9%
17 | Cc1ccc(NC(=O)COC(=O)c2cc(=O)c3ccccc3o2)c(Br)c1 | 51.1% (active)
18 | CN1CC(=O)N(CC(=O)Nc2ccc(N3CCOCC3)cc2)C1=O | 65.2% (active)
19 | CN1c2ccccc2C(C)(C)C12C=Nc1c(cc(N3CCOCC3)c3ccccc13)O2 (stereo not given) | 21.1%
20 | COC(=O)Cc1sc(-c2ccccn2)nc1-c1ccccc1 | 58.9% (active)

Row | Structure (SMILES) | inhibition
21 | CCOc1ccc(CCNC(=O)COC(=O)/C=C/c2ccc(OC(F)F)c(OC)c2)cc1OCC | 47.1% (active)
22 | CCc1cc(=O)oc2c(C)c(OCC(=O)NCCCN3CCOCC3)ccc12 | 42.6%
23 | CCc1cc(=O)[nH]c(SCC(=O)Nc2ccc3c(c2)OCCO3)n1 | 45.7% (active)
24 | CCC1(C)OC(=O)N2CCc3c(C)[nH]c4c(C)ccc(c34)C21C (stereo not given) | 44.9% (active)
25 | COc1ccc(/C=N/NC(=O)c2cc(-c3ccc(C)cc3C)nc3ccccc23)cc1COC(C)=O | 50.6% (active)
26 | COc1ccc2c(c1)C1C=CCC1C(c1cc3c(cc1Br)OCO3)N2 (stereo not given) | 30.1%
27 | CC(=O)c1ccc(NC(=O)CSc2nc3[nH]ncc3c(=O)[nH]2)cc1 | 50.8% (active)
28 | Cc1ccc(CN2CCC[C@]3(N[C@H](c4ccc(C(F)(F)F)cc4)[C@@H]4C(=O)N(Cc5ccccc5)C(=O)[C@@H]43)C2=O)cc1 | 28.4%
29 | COc1ccc(C[C@@H]2OC3(C=CC(=O)C=C3)O[C@H]2Cc2ccc(OC)cc2)cc1 | 66% (active)
30 | Cc1cccc(NC(=O)CSc2nc3[nH]ncc3c(=O)[nH]2)c1C | 52.2% (active)
31 | Cc1ccc(NC(=O)CNNC(=O)c2cccc([N+](=O)[O-])c2)cc1[N+](=O)[O-] | 31.3%
32 | CCC1CCCCN1C(=O)c1ccc([N+](=O)[O-])o1 (stereo not given) | 46.7% (active)
33 | COc1ccc(CCNC(=O)COC(=O)c2cc(Cl)nc(Cl)c2)cc1 | 51.4% (active)
34 | Cc1ccccc1Nc1nc(Cl)c(C=O)s1 | 41.7%
35 | CCCc1cc(=O)oc2cc(OCC(=O)N3CCN(C(=O)C4COc5ccccc5O4)CC3)ccc12 (stereo not given) | 55.5% (active)
36 | CC(=O)c1ccsc1-c1c(C)cc2oc(=O)cc(-c3ccccc3)c2c1C | 54.4% (active)
37 | COc1ccc(C2(C)NC(=O)N(CC(=O)Nc3ccc(C)cc3Br)C2=O)cc1OC (stereo not given) | 28.4%
38 | CCOc1cc(S(=O)(=O)NCc2ccncc2)ccc1Cl | 57.9% (active)
39 | O=C(CSc1ccccn1)Nc1nonc1[N+](=O)[O-] | 26.5%
40 | COC(=O)c1c(NC(=O)c2ccco2)sc2c1CCN(C(C)=O)C2 | 44.7% (active)

system: not listed separately; assay: VP16 transactivation reporter inhibitors, counter-screen for LRH-1 inverse agonist project, cell-based, luminescence, high throughput (AID 651615); conditions: Gal4-VP16 luciferase reporter cells, at 3.6 µM, stronger effect = higher value

Row | Structure (SMILES) | inhibition
41 | CCOc1ccc2c(c1)sc(N)[n+]2Cc1cc(C)cc2cccnc12 | 39.5% (active)
42 | C=CCNC(=S)N/N=C/c1ccc(N(CC)Cc2ccccc2)cc1 | 6.68%
43 | O=C(Nc1ccc(Cc2ccncc2)cc1)c1ccc([N+](=O)[O-])o1 | -16.8%
44 | CCCN(CC(=O)Nc1ccc(C(C)=O)cc1)CC(=O)Nc1ccccc1C | 9.79%
45 | COc1ccc(NC(=O)COc2ccc(N(C)S(=O)(=O)c3ccc(Cl)cc3)cc2)cc1OC | 51.1% (active)
46 | O=[N+]([O-])c1ccc(S(=O)Cc2ccccc2)c([N+](=O)[O-])c1 (stereo not given) | 16.7%
47 | CCc1nc(SCC(=O)c2ccccc2)c2ccccc2n1 | -18.1%
48 | C/C(CC1CC(C)(C)OC1=O)=N/Nc1nc(-c2ccccc2)cs1 (stereo not given) | -29.5%
49 | COC(=O)c1ccc(COc2ccc(/C=N/NC(N)=S)cc2)o1 | 15.7%
50 | COc1ccc(S(=O)(=O)Nc2cc3c4c(oc3c3ccccc23)CCCC4=O)cc1 | -1.29%
51 | CCc1cccc2sc(N3CCN(C(=O)c4ccc([N+](=O)[O-])o4)CC3)nc12 | 17.4%
52 | CC(NC(=O)c1ccco1)C(c1cccs1)N1CCN(c2ccccc2)CC1 (stereo not given) | -0.25%
53 | CCc1ccccc1NC(=O)CSc1nnc(Cn2nnc3ccccc32)n1C | -5.32%
54 | Cc1cc(Cl)ccc1NC(=O)CN1C(=O)C(=O)N(C2CCCC2)C1=O | 1.38%
55 | C=CC(=O)Nc1ccc(Br)cc1 | -1.85%
56 | CS(=O)(=O)N1CCc2cc(-c3csc(NC(=O)Cc4cccs4)n3)ccc21 | 42.8% (active)
57 | Cc1ccc(NC(=O)COC(=O)c2cc(=O)c3ccccc3o2)c(Br)c1 | 2.1%
58 | CN1CC(=O)N(CC(=O)Nc2ccc(N3CCOCC3)cc2)C1=O | -10.9%
59 | CN1c2ccccc2C(C)(C)C12C=Nc1c(cc(N3CCOCC3)c3ccccc13)O2 (stereo not given) | 4.98%
60 | COC(=O)Cc1sc(-c2ccccn2)nc1-c1ccccc1 | -7.62%

Row | Structure (SMILES) | inhibition
61 | CCOc1ccc(CCNC(=O)COC(=O)/C=C/c2ccc(OC(F)F)c(OC)c2)cc1OCC | -3.71%
62 | CCc1cc(=O)oc2c(C)c(OCC(=O)NCCCN3CCOCC3)ccc12 | 2.03%
63 | CCc1cc(=O)[nH]c(SCC(=O)Nc2ccc3c(c2)OCCO3)n1 | 0.13%
64 | CCC1(C)OC(=O)N2CCc3c(C)[nH]c4c(C)ccc(c34)C21C (stereo not given) | 12.7%
65 | COc1ccc(/C=N/NC(=O)c2cc(-c3ccc(C)cc3C)nc3ccccc23)cc1COC(C)=O | -17.4%
66 | COc1ccc2c(c1)C1C=CCC1C(c1cc3c(cc1Br)OCO3)N2 (stereo not given) | -14.3%
67 | CC(=O)c1ccc(NC(=O)CSc2nc3[nH]ncc3c(=O)[nH]2)cc1 | -6.29%
68 | Cc1ccc(CN2CCC[C@]3(N[C@H](c4ccc(C(F)(F)F)cc4)[C@@H]4C(=O)N(Cc5ccccc5)C(=O)[C@@H]43)C2=O)cc1 | 22%
69 | COc1ccc(C[C@@H]2OC3(C=CC(=O)C=C3)O[C@H]2Cc2ccc(OC)cc2)cc1 | 70.6% (active)
70 | Cc1cccc(NC(=O)CSc2nc3[nH]ncc3c(=O)[nH]2)c1C | -4.74%
71 | Cc1ccc(NC(=O)CNNC(=O)c2cccc([N+](=O)[O-])c2)cc1[N+](=O)[O-] | -5.02%
72 | CCC1CCCCN1C(=O)c1ccc([N+](=O)[O-])o1 (stereo not given) | 3.65%
73 | COc1ccc(CCNC(=O)COC(=O)c2cc(Cl)nc(Cl)c2)cc1 | -2.65%
74 | Cc1ccccc1Nc1nc(Cl)c(C=O)s1 | -5.11%
75 | CCCc1cc(=O)oc2cc(OCC(=O)N3CCN(C(=O)C4COc5ccccc5O4)CC3)ccc12 (stereo not given) | 3.04%
76 | CC(=O)c1ccsc1-c1c(C)cc2oc(=O)cc(-c3ccccc3)c2c1C | -0.37%
77 | COc1ccc(C2(C)NC(=O)N(CC(=O)Nc3ccc(C)cc3Br)C2=O)cc1OC (stereo not given) | 0.45%
78 | CCOc1cc(S(=O)(=O)NCc2ccncc2)ccc1Cl | 55.6% (active)
79 | O=C(CSc1ccccn1)Nc1nonc1[N+](=O)[O-] | -15.1%
80 | COC(=O)c1c(NC(=O)c2ccco2)sc2c1CCN(C(C)=O)C2 | -41%
